Here are results for 21 compounds from PubChem BioAssay (NCI).

Experiment [1] is described as follows: NCI Yeast Anticancer Drug Screen. Data for the rad50 strain (AID 155).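 Note: 0% = growth of vehicle-only cultures of the same strain.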 The following applies: S. cerevisiae rad50 strain growth inhibition; at 50.0 µM; hits give high values. The method, boiled down:
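Relative growth inhibition (compound vs vehicle) was measured in yeast with a defined repair-gene alteration.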

Experiment [2] in a line: NCI Yeast Anticancer Drug Screen. Data for the mec2-1 strain (AID 157). The following applies: S. cerevisiae mec2-1 strain, at 50.0 µM, hits give high values. In short, it runs like this: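 Each compound was tested on mec2-1 yeast, a strain altered in DNA damage repair or cell cycle control. Growth inhibition is reported relative to vehicle.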
A short description of experiment [3]: NCI Yeast Anticancer Drug Screen. Data for the sgs1 mgt1 strain (AID 161).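 Note: 0% = growth of cultures given vehicle only.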 The following applies: S. cerevisiae sgs1 mgt1 strain, at 50.0 µM, hits give high values. In short, it runs like this:
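Test agents were incubated with a DNA-repair-mutant yeast strain. Growth was then read and compared against vehicle-treated controls.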

Experiment [4] in a line: NCI Yeast Anticancer Drug Screen. Data for the cln2 rad14 strain (AID 165).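 Note: 0% = growth equal to vehicle treated cultures.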 The following applies: S. cerevisiae cln2 rad14 strain, at 50.0 µM, hits give high values. The method, boiled down:
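Test compounds were added to cln2 rad14 yeast cultures; inhibition of growth was then determined by comparison with vehicle treatment.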

The nature of experiment [5]: NCI Yeast Anticancer Drug Screen. Data for the bub3 strain (AID 167). The following applies: S. cerevisiae bub3 mutant strain, at 50.0 µM, hits give high values. The method, boiled down:
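Screening used yeast with an engineered genetic alteration affecting cell cycle control. Compound-exposed cultures were compared with vehicle cultures, and reduced growth was taken as inhibition.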

Experiment [6] can be described thus: NCI Yeast Anticancer Drug Screen. Data for the mlh1 rad18 strain (AID 175). The following applies: S. cerevisiae mlh1 rad18 strain growth inhibition; at 50.0 µM; hits give high values. In short, it runs like this:
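Inhibition values reflect reduced growth of mutant yeast versus vehicle-treated controls following compound exposure; the mutations affect DNA damage repair.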

About 79,000 compounds went through this panel and 15% of them were active in at least one assay; those are over-represented in the sample as a whole. A number with no mark means an inactive call. Active and inactive are the calls of the source. Cut-off read from the data, not from the text of the source: active = growth inhibition above about 70%; inactive = the rest.

For `Cn1c2nc(-[n+]3ccc(N4CCOCC4)cc3)nc-2c([O-])n(C)c1=O`, the growth inhibition in experiment [1] was -20.8%; in experiment [2] it was 1.1%; in experiment [3] it was -17.9%; in experiment [4], -44.9%; in experiment [5], -10.8%; in experiment [6], -11.7%.
On to `CC(=O)N(C(C)=O)c1cc2c3ccccc3ccc2c2ccccc12`, for which the growth inhibition in experiment [1] is 22.4%; in experiment [2], -6.3%; in experiment [3], 31.1%; in experiment [4], 15.1%; in experiment [5], 32.8%; in experiment [6] it was 29.4%.
For `Cc1ccc(S(=O)(=O)Oc2ccccc2NS(=O)(=O)c2ccccc2)cc1`, the growth inhibition in experiment [1] was 68.2%; in experiment [2], 53.2%; in experiment [3], 76.5% (active); in experiment [4], 52.1%; in experiment [5], 13.5%; in experiment [6], 48.1%.
For the compound `NC(Cc1cccs1)C(=O)O` (stereo unspecified), the growth inhibition was -31.9% in experiment [1]; -21.9% in experiment [2]; -27.6% in experiment [3]; -43% in experiment [4]; -2.5% in experiment [5]; -37.1% in experiment [6].
As for `COc1c(C)c(=O)n2c3ccccc3n(C)c2c1C#N`, the growth inhibition is 19.5% in experiment [1]; 10.3% in experiment [2]; -18.4% in experiment [3]; 8.55% in experiment [4]; 0.85% in experiment [5]; 14.8% in experiment [6].
As for `Cc1cccc(C)c1NC(=S)NC1CC(C)CC(C)(C)C1` (stereo unspecified), the growth inhibition in experiment [1] was 41.2%; in experiment [2], 50.5%; in experiment [3], 76.7% (active); in experiment [4], 57.9%; in experiment [5], 63%; in experiment [6] it was 50.3%.
As to `Nc1ncnc2c1ncn2C1CC(O)C(COP(=O)(O)O)O1` (stereo unspecified), the growth inhibition in experiment [1] is 0.15%; in experiment [2] it was -4.65%; in experiment [3], 0.85%; in experiment [4] it was -23.4%; in experiment [5], 0.45%; in experiment [6], 4.7%.
Regarding `CN/N=C(/CC(=O)c1sc(NNC(C)=O)nc1C)C(=O)Nc1ccc(OC)cc1OC`, the growth inhibition in experiment [1] is 15.7%; in experiment [2] it was -14.5%; in experiment [3], 3.2%; in experiment [4], 15.4%; in experiment [5], 15%; in experiment [6] it was -2.15%.
In the case of `O=C1NC(=O)/C(=C/CCCO)N1`, the growth inhibition in experiment [1] was 2.85%; in experiment [2], -5.3%; in experiment [3], -10.4%; in experiment [4], -8.95%; in experiment [5], -0.25%; in experiment [6], -6.6%.
Consider `CC(=O)NC(CCCc1ccccc1)C(=O)O` (stereo unspecified), for which the growth inhibition in experiment [1] was 7.65%; in experiment [2], 9%; in experiment [3], -17.1%; in experiment [4], -23.1%; in experiment [5] it was 2.45%; in experiment [6], -18.9%.
Turning to `O=C(O)CS/C(=N\S(=O)(=O)c1ccccc1)Nc1cccc(Cl)c1`, the growth inhibition in experiment [1] is -2.85%; in experiment [2] it was -24.9%; in experiment [3], 19.1%; in experiment [4] it was 12%; in experiment [5], 5.45%; in experiment [6], -7.85%.
On to `Cn1ccc(=O)n(C)c1=O`, for which the growth inhibition in experiment [1] is -8.15%; in experiment [2] it was -10.8%; in experiment [3], 2%; in experiment [4], 5.15%; in experiment [5] it was 5.05%; in experiment [6], 2.25%.
For the compound `O=C(Nc1ccc2c(c1)C(O)c1ccccc1-2)C(F)(F)F` (stereo unspecified), the growth inhibition in experiment [1] is 11.4%; in experiment [2], -4.3%; in experiment [3], 18.9%; in experiment [4] it was 8.35%; in experiment [5], 6.85%; in experiment [6], 16.1%.
For the compound `Fc1ccc(-c2nnc(-c3ccc4ccccc4c3)o2)cc1`, the growth inhibition in experiment [1] was 18.1%; in experiment [2], -11.3%; in experiment [3] it was 21.4%; in experiment [4], 12.2%; in experiment [5], 35.8%; in experiment [6], -1.3%.
Regarding `CCC(C)CCC(N)C(=O)O` (stereo unspecified), the growth inhibition in experiment [1] is 2.3%; in experiment [2] it was 11.4%; in experiment [3], -3.95%; in experiment [4] it was -0.1%; in experiment [5] it was 2%; in experiment [6], 1.75%.
Consider `NNC(=O)C(=O)NN=C(C(Cl)(Cl)CO)C(Cl)(Cl)CO`, for which the growth inhibition is 18.9% in experiment [1]; -0.65% in experiment [2]; 15.1% in experiment [3]; 14.1% in experiment [4]; 22.3% in experiment [5]; 20.4% in experiment [6].
Turning to `O=S(=O)(O)C(Nc1ccc(Cl)cc1)c1ccccc1` (stereo unspecified), the growth inhibition in experiment [1] was 0.15%; in experiment [2] it was 6.2%; in experiment [3], 4.6%; in experiment [4], 12.5%; in experiment [5] it was 11.2%; in experiment [6], 10.3%.
On to `C[C@H]1C(=O)c2c(cc(O)c(C3OC(CO)C(O)C(O)C3O)c2O)OC1c1ccc(O)c(O)c1` (stereo partly specified), for which the growth inhibition is 2.65% in experiment [1]; -18.6% in experiment [2]; -16.8% in experiment [3]; 8.45% in experiment [4]; -0.25% in experiment [5]; 12.6% in experiment [6].
For the compound `O=C1CCC(=O)N1Cc1ccccc1N=[N+]([O-])c1ccccc1CN1C(=O)CCC1=O`, the growth inhibition in experiment [1] was -37.2%; in experiment [2], -14.7%; in experiment [3], 1.75%; in experiment [4] it was -0.55%; in experiment [5] it was -19.5%; in experiment [6] it was -15.9%.
Turning to `O=C(CCl)NC(=O)NC1=C(Cl)C(=O)c2ccccc2C1=O`, the growth inhibition is 98% (active) in experiment [1]; 98.6% (active) in experiment [2]; 98.3% (active) in experiment [3]; 97.7% (active) in experiment [4]; 98.3% (active) in experiment [5]; 97.7% (active) in experiment [6].
For `CCOC(=O)c1ccc(NP(=O)(Nc2ccc(C(=O)OCC)cc2)c2ccc(N)cc2)cc1`, the growth inhibition is -5.65% in experiment [1]; -17.4% in experiment [2]; -2.25% in experiment [3]; -65.7% in experiment [4]; 0.85% in experiment [5]; 4.25% in experiment [6].
